From PubChem BioAssay (NCATS)
Values joined by “and” are separate entries in the source; they are usually repeats but may differ in a detail not shown here. Equal values may be shown once. Records with an inconclusive call do not appear. Active and inactive are the calls of the source. Calls come from the whole dose curve; as a rule, active = well fitted curve in the direction sought with a large enough effect; inconclusive = small, poorly fitted or top-dose-only effect, or another doubt; inactive = no such curve, though single readings can be large; an effect the other way counts as inactive or inconclusive.

Legend:
[1] = Viability qHTS for spleen associated tyrosine kinase inhibitor (SYKi) naive MV4-11 cells (AID 1963823); note: nearly all actives have a fitted effect of over 40% in size
Summary of the method: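 CellTiter-Glo luminescence, 10 min room-temperature incubation, gave viability. Cells: naive MV4-11 (500/well), treated 72 hr at 37 C, 5% CO2.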

[2] = Viability qHTS for spleen associated tyrosine kinase inhibitor (SYKi) drug resistant MV4-11 cells (AID 1963824); note: nearly all actives have a fitted effect of over 35% in size
Summary of the method: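 SYK-inhibitor-resistant MV4-11 AML cells were seeded at 500 per well onto compound and cultured 72 hours (37 °C, 5% CO2). CellTiter-Glo was then added, and after 10 min at room temperature, luminescence gave viability.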

[3] = Cellular viability qHTS for adrenocortical cancer (ACC) cell line SW-13 (AID 1963989); conditions: SW-13 ACC cells viability, CellTiter-Glo, 48 h; activity (max response): stronger effect = lower value; note: nearly all actives have a fitted effect of over 65% in size;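 for activity (max response): cells grown in serum-free medium with ITS supplement; % is set by controls: 0 for no effect and ±100 for the full control effect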
Summary of the method: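 Viability was read as CellTiter-Glo luminescence after 48 h compound treatment (up to 46 uM final) of SW-13 cells grown serum-free; titration curves were fit with a four-parameter logistic model to give IC50 and efficacy.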

[4] = Cellular viability qHTS for adrenocortical cancer (ACC) cell line NCI-H295R (AID 1963990); note: nearly all actives have a fitted effect of over 60% in size
Summary of the method: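 CellTiter-Glo ATP luminescence, read 48 h after compound addition, measured viability of NCI-H295R adrenocortical cells grown serum-free with ITS. Final concentrations spanned up to 46 uM. Data normalized to DMSO and doxorubicin, fitted for IC50 and maximal response.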
Potency is the fitted concentration of half-maximal effect.

NC(CC1c2ccccc2Oc2ccccc21)(C(=O)O)C1CC1C(=O)O (configuration not stated)
inactive: Potency [1] | Potency [2] | activity (max response) [3] 1.03% | Potency [4]

CCS(=O)(=O)N1CCN(c2ccc(Nc3ncc(C(N)=O)c(NC4CC4)n3)cc2)CC1
active: Potency [1] 130 nM and 332 nM | Potency [2] 184 nM and 525 nM | Potency [3] 22.4 µM | Potency [4] 10 µM

Cc1ccc(-c2nc(N)nc3c2nnn3Cc2cccc(CO[C@H]3CCOC3)n2)o1
active: Potency [2] 16.6 µM
inactive: Potency [1] | activity (max response) [3] -12.5% | Potency [4]

COc1cc(N2CCN(C)CC2)ccc1Nc1nccc(-c2cn(C)c3cnccc23)n1
inactive: activity (max response) [3] -3.47%
active: Potency [1] 116 nM and 209 nM | Potency [2] 517 nM and 590 nM | Potency [4] 25.1 µM

COc1cc(N2CCN(C)CC2)ccc1Nc1ncc2c(n1)N(C)c1ccccc1C(=O)N2C
active: Potency [1] 0.934 µM | Potency [2] 1.86 µM | Potency [3] 15.8 µM | Potency [4] 14.1 µM

COc1cc2ncnc(Oc3cccc(NC(=O)Nc4cc(C(C)(C)C(F)(F)F)on4)c3)c2cc1OC
active: Potency [1] 0.164 µM | Potency [2] 0.291 µM
inactive: activity (max response) [3] -26.2% | Potency [4]

O=C(CCCCCCNC(=O)c1cnc(N(c2ccccc2)c2ccccc2Cl)nc1)NO
active: Potency [1] 3.32 µM | Potency [2] 2.63 µM | Potency [3] 14.1 µM | Potency [4] 11.2 µM

CNCCn1c(=O)c2cc(OC)c(OC)cc2c2cnc3cc4c(cc3c21)OCO4
active: Potency [1] 0.0152 µM | Potency [2] 0.0121 µM | Potency [3] 0.0422 µM | Potency [4] 0.596 µM

Cc1c(NC(=O)OCC2COCCN2)cn2ncnc(Nc3ccc4c(cnn4Cc4cccc(F)c4)c3)c12 (configuration not stated)
active: Potency [1] 4.61 µM and 16.6 µM | Potency [2] 5.8 µM and 16.6 µM | Potency [3] 22.4 µM | Potency [4] 31.6 µM

Cc1[nH]cnc1CN1CCN(C(=O)N[C@@H](CC(C)C)C(=O)O)[C@@H](Cc2ccccc2)C1=O
inactive: Potency [1] | Potency [2] | Potency [4]

CC(C)(C)CC(C)(C)c1ccc(O)c(-n2nc3ccccc3n2)c1
inactive: Potency [1] | Potency [2] | activity (max response) [3] 4.68% | Potency [4]

CC(COc1ccccc1)NN (configuration not stated)
inactive: Potency [1] | Potency [2] | activity (max response) [3] 12.2% | Potency [4]

Cc1sc2c(c1C)C(c1ccc(Cl)cc1)=N[C@@H](CC(=O)Nc1ccc(OCCOCCOCCOCCNc3cccc4c3C(=O)N(C3CCC(=O)NC3=O)C4=O)cc1)c1nnc(C)n1-2 (some centres not stated)
inactive: Potency [1]
active: Potency [2] 0.0166 µM | Potency [4] 3.98 µM

N#Cc1cc2cc(CN3CCC(Nc4ncnc5sc(CC(F)(F)F)cc45)CC3)c(O)cc2n1Cc1cn[nH]c1
active: Potency [1] 0.742 µM | Potency [2] 1.32 µM | Potency [4] 8.91 µM

Cc1cccc(/C=N/Nc2cc(N3CCOCC3)nc(OCCc3ccccn3)n2)c1
active: Potency [1] 1.32 µM | Potency [2] 0.296 µM | Potency [4] 28.2 µM

Cc1ccc(S(=O)(=O)NC(=O)NN2CCCCCC2)cc1
inactive: Potency [1] | Potency [2] | Potency [4]

CCCCCCCOc1ccc(CCC(N)(CO)CO)cc1C(F)(F)F
active: Potency [1] 7.42 µM | Potency [2] 8.33 µM | Potency [4] 10 µM

CN(C)/N=N/c1nc[nH]c1C(N)=O
inactive: Potency [1] | Potency [2] | activity (max response) [3] 10.5% | Potency [4]

NC(=S)N/N=C/c1cccnc1
inactive: Potency [1] | Potency [2] | activity (max response) [3] -1.7% | Potency [4]

CCS(=O)(=O)Nc1ccc(Oc2ccc(F)cc2F)c(-c2cn(C)c(=O)c3[nH]ccc23)c1
active: Potency [1] 0.0037 µM | Potency [2] 0.0042 µM | Potency [3] 2 µM | Potency [4] 5.01 µM

CCN(CC)CCNc1ccc(C)c2sc3ccccc3c(=O)c12
active: Potency [1] 5.25 µM | Potency [2] 7.42 µM | Potency [3] 25.1 µM | Potency [4] 15.8 µM

C=CC(=O)N1CCC(Oc2cc3c(Nc4ccc(Cl)c(Cl)c4F)ncnc3cc2OC)CC1
active: Potency [1] 1.03 µM | Potency [2] 4.68 µM | Potency [4] 25.1 µM

CN=C(NC#N)NCCSCc1nc[nH]c1C
inactive: Potency [1] | Potency [2] | activity (max response) [3] -4.08% | Potency [4]

C[C@@]12C(=O)OC(=O)[C@]1(C)[C@H]1CC[C@@H]2O1
active: Potency [1] 2.63 µM | Potency [2] 2.63 µM | Potency [4] 3.98 µM

O=C(O)c1ccccc1NCCc1ccccc1
inactive: Potency [1] | Potency [2] | activity (max response) [3] 9.86% | Potency [4]
